Assay results: PubChem BioAssay (Tox21)
Several values for one entry are separate records, joined by “and”; a condition that tells them apart may be missing. Identical values can stand only once. Inconclusive results are not listed. Activity calls are given as the source filed them. The call rests on the fitted dose curve; in most records, active means well fitted curve in the direction sought with a large enough effect in the repeat runs; inconclusive means weak or mixed curves; inactive means no such curve, though single readings can be large; an effect the other way counts as inactive or inconclusive.

How the values were obtained:
[1] = qHTS RealTime-Glo MT Cell Viability Assay in HEK293 cells - 16 hour (AID 1224872); further: top concentration of the series differs between compounds; nearly all actives have a fitted effect of over 50% in size
Outline: (§1)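 Homogeneous bioluminescent viability format in HEK293 cells (600 cells/well). Following 5 h at 37 C/5% CO2, 23 nL compound was pintooled; the signal was measured repeatedly during 40 h incubation.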

[2] = qHTS RealTime-Glo MT Cell Viability Assay in HepG2 cells - 8 hour (AID 1224873); further: nearly all actives have a fitted effect of over 55% in size
Outline: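 HepG2 cells mixed with RealTime-Glo MT reagents (NanoLuc plus cell-permeant prosubstrate) were seeded at 600 cells/well, incubated 5 h at 37 C/5% CO2, then pinned with compounds in DMSO; nonlytic luminescence tracked viability during 40 h treatment.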

[3] = qHTS RealTime-Glo MT Cell Viability Assay in HEK293 cells - 40 hour (AID 1224874); conditions: RealTime-Glo luminescence; max response: hits give low values; further: nearly all actives have a fitted effect of over 50% in size
Outline: (§2)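 Luminescence readout at each listed time point; HEK293, 600 cells/well, RealTime-Glo MT reagent added with cells; compounds pinned (23 nL in DMSO) after 5 h at 37 C; continuous culture at 37 C.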

[4] = A CellTox Green Cytotoxicity Assay to monitor cytotoxicity in HEK293 cells - 24 hour (AID 1224875); further: series mostly up to about 77 µM; nearly all actives have a fitted effect of over 45% in size
Outline: (§3)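 Read-out: fluorescence of a cell-impermeant cyanine dye staining DNA of dead cells, proportional to cytotoxicity. HEK293, 600 cells/well with reagent, compound (23 nL DMSO) added after 5 h; reads at 0, 8, 16, 24, 32, 40 h.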

[5] = A CellTox Green Cytotoxicity Assay to monitor cytotoxicity in HepG2 cells - 16 hour (AID 1224876); further: nearly all actives have a fitted effect of over 45% in size
Outline: (§4)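 HepG2, 600 cells/well premixed w/ CellTox Green; 5 h settle, 37 C/5% CO2; pintool cpd add (DMSO); 37 C, 40 h; fluorescence read at 0, 8, 16, 24, 32, 40 h.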

[6] = qHTS RealTime-Glo MT Cell Viability Assay in HepG2 cells - 32 hour (AID 1224877); further: nearly all actives have a fitted effect of over 55% in size
Outline: (§5)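 Cell number in HepG2 cultures estimated from NanoLuc luminescence generated by metabolic reduction of a prosubstrate by living cells. The homogeneous, nonlytic format allowed repeated reads at 0, 8, 16, 24, 32 and 40 h of compound exposure.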

[7] = A CellTox Green Cytotoxicity Assay to monitor cytotoxicity in HepG2 cells - 24 hour (AID 1224878); further: nearly all actives have a fitted effect of over 45% in size
Outline: as §4

[8] = A CellTox Green Cytotoxicity Assay to monitor cytotoxicity in HepG2 cells - 40 hour (AID 1224879); further: nearly all actives have a fitted effect of over 40% in size
Outline: as §4

[9] = qHTS RealTime-Glo MT Cell Viability Assay in HEK293 cells - 0 hour (AID 1224880); further: top concentration of the series differs between compounds; nearly all actives have a fitted effect of over 45% in size
Outline: as §2

[10] = A CellTox Green Cytotoxicity Assay to monitor cytotoxicity in HepG2 cells - 0 hour (AID 1224882); further: nearly all actives have a fitted effect of over 35% in size
Outline: as §4

[11] = A CellTox Green Cytotoxicity Assay to monitor cytotoxicity in HepG2 cells - 32 hour (AID 1224883); further: nearly all actives have a fitted effect of over 50% in size
Outline: as §4

[12] = A CellTox Green Cytotoxicity Assay to monitor cytotoxicity in HEK293 cells - 8 hour (AID 1224884); further: nearly all actives have a fitted effect of over 35% in size
Outline: as §3

[13] = qHTS RealTime-Glo MT Cell Viability Assay in HepG2 cells - 16 hour (AID 1224885); further: nearly all actives have a fitted effect of over 50% in size
Outline: as §5

[14] = qHTS RealTime-Glo MT Cell Viability Assay in HEK293 cells - 24 hour (AID 1224886)
Outline: as §1

[15] = qHTS RealTime-Glo MT Cell Viability Assay in HEK293 cells - 8 hour (AID 1224887)
Outline: as §2

[16] = A CellTox Green Cytotoxicity Assay to monitor cytotoxicity in HEK293 cells - 16 hour (AID 1224888); further: nearly all actives have a fitted effect of over 35% in size
Outline: as §3

[17] = qHTS RealTime-Glo MT Cell Viability Assay in HepG2 cells - 0 hour (AID 1224889); further: nearly all actives have a fitted effect of over 50% in size
Outline: as §5

[18] = A CellTox Green Cytotoxicity Assay to monitor cytotoxicity in HepG2 cells - 8 hour (AID 1224890); further: nearly all actives have a fitted effect of over 45% in size
Outline: as §4

[19] = qHTS assay to identify small molecule antagonists of the estrogen receptor alpha (ER-alpha) signaling pathway using the BG1 cell line in the presence of 0.1 nM 17-beta-estradiol - cell viability counter screen (AID 1259241); further: nearly all actives have a fitted effect of over 40% in size
Outline: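 The cell line endogenously expresses full-length ER-alpha and carries four EREs driving luciferase. Cells are cultured 5 days hormone-free, treated 22 hr with compounds and 0.1 nM estradiol, then viability is read by fluorescence.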

[20] = A CellTox Green Cytotoxicity Assay to monitor cytotoxicity in HEK293 cells - 32 hour (AID 1224881); further: nearly all actives have a fitted effect of over 40% in size
Outline: as §3
On the % scale 0 is the no-effect control and ±100 the full control effect.

C=CC(=O)OCCN(CC)CC
inactive: Potency [1] | Potency [2] | max response [3] 3.34% | Potency [4] | Potency [5] | Potency [6] | Potency [7] | Potency [8] | Potency [9] | Potency [10] | Potency [11] | Potency [12] | Potency [13] | Potency [14] | Potency [15] | Potency [16] | Potency [17] | Potency [18] | Potency [19]

O=Cc1ccc(F)cc1
inactive: Potency [1] | Potency [2] | max response [3] 3.4% | Potency [4] | Potency [5] | Potency [6] | Potency [7] | Potency [8] | Potency [9] | Potency [20] | Potency [10] | Potency [11] | Potency [13] | Potency [14] | Potency [15] | Potency [16] | Potency [17] | Potency [18] | Potency [19]

CCOC(=O)CN
inactive: Potency [1] | Potency [2] | max response [3] -0.943% | Potency [4] | Potency [5] | Potency [6] | Potency [7] | Potency [8] | Potency [9] | Potency [20] | Potency [10] | Potency [11] | Potency [12] | Potency [13] | Potency [14] | Potency [15] | Potency [16] | Potency [17] | Potency [19]

O=C[C@H](O)[C@H](O)[C@H](O)CO
inactive: Potency [1] | Potency [2] | max response [3] 0.822% | Potency [4] | Potency [5] | Potency [6] | Potency [7] | Potency [8] | Potency [9] | Potency [20] | Potency [10] | Potency [11] | Potency [12] | Potency [13] | Potency [14] | Potency [15] | Potency [16] | Potency [17] | Potency [19]

Cc1cnccn1
inactive: Potency [1] | Potency [2] | max response [3] 8.17% | Potency [4] | Potency [5] | Potency [6] | Potency [7] | Potency [8] | Potency [9] | Potency [20] | Potency [12] | Potency [13] | Potency [14] | Potency [15] | Potency [16] | Potency [17] | Potency [18] | Potency [19]

CCOCN(C(=O)CS(=O)(=O)O)c1c(C)cccc1CC
inactive: Potency [1] | Potency [2] | max response [3] 8.02% | Potency [4] | Potency [5] | Potency [6] | Potency [7] | Potency [8] | Potency [9] | Potency [20] | Potency [12] | Potency [13] | Potency [14] | Potency [15] | Potency [16] | Potency [17] | Potency [18] | Potency [19]

COC(=O)CC(C)CCC=C(C)C (stereo not given)
inactive: Potency [1] | Potency [2] | max response [3] 7.75% | Potency [4] | Potency [5] | Potency [6] | Potency [7] | Potency [8] | Potency [9] | Potency [10] | Potency [11] | Potency [12] | Potency [13] | Potency [14] | Potency [15] | Potency [16] | Potency [17] | Potency [18] | Potency [19]

CC[N+](CC)(CC)Cc1ccccc1
inactive: Potency [1] | Potency [2] | max response [3] 3.38% | Potency [4] | Potency [5] | Potency [6] | Potency [7] | Potency [8] | Potency [9] | Potency [20] | Potency [11] | Potency [13] | Potency [14] | Potency [15] | Potency [16] | Potency [17] | Potency [18] | Potency [19]

CN1[C@@H]2CC[C@H]1CC(OC(=O)C(CO)c1ccccc1)C2 (stereo not given in full)
inactive: Potency [1] | Potency [2] | max response [3] -0.934% and 16.5% | Potency [4] | Potency [5] | Potency [6] | Potency [7] | Potency [8] | Potency [9] | Potency [20] | Potency [10] | Potency [11] | Potency [13] | Potency [14] | Potency [15] | Potency [16] | Potency [17] | Potency [18] | Potency [19]

ClC/C=C\CCl
inactive: Potency [1] | Potency [2] | max response [3] -46.5% | Potency [4] | Potency [5] | Potency [6] | Potency [7] | Potency [8] | Potency [9] | Potency [20] | Potency [11] | Potency [13] | Potency [14] | Potency [15] | Potency [16] | Potency [17] | Potency [18] | Potency [19]

C=CCCCCCCC=C
inactive: Potency [1] | Potency [2] | max response [3] 0.211% | Potency [4] | Potency [5] | Potency [6] | Potency [7] | Potency [8] | Potency [9] | Potency [20] | Potency [10] | Potency [11] | Potency [13] | Potency [14] | Potency [15] | Potency [16] | Potency [17] | Potency [18] | Potency [19]
